Measurements reported in PubChem BioAssay (EPA / NIEHS).
Activity calls are given as the source filed them. How the source made its calls: active means hit-call score of the fitted dose curve at least 0.9, where 1 is the maximum; inactive means score below 0.9.

Key:
[1] = ATG_CRE_CIS: Attagene CIS-FACTORIAL HepG2 Assay for human cAMP Responsive Element (CRE) binding protein 3 (AID 2282926); conditions: HepG2 CRE cis-reporter, Attagene multiplexed mRNA; actives raise or lower the signal
In short: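 Human liver HepG2, transient MRTU transfection, 24 h compound exposure. Total RNA → oligo(dT) RT → PCR → 6-FAM primer extension → HpaI cut → CE. Activity called both directions vs DMSO.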

[2] = target: CCAAT/enhancer-binding protein beta (Homo sapiens) (UniProt P17676); assay: ATG_C_EBP_CIS: Attagene CIS-FACTORIAL HepG2 Assay for human CCAAT/Enhancer Binding Protein (C/EBP) beta (AID 2282927); conditions: HepG2 Attagene cis-factorial transcription factor reporter; actives raise or lower the signal
In short: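 RT-PCR/capillary electrophoresis fluorescence of reporter mRNA, 24 h post-dose, in HepG2 cells carrying transfected cis-promoter reporter units. Bidirectional curve fitting against DMSO baseline captures gain or loss of signal.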

[3] = ATG_CMV_CIS: Attagene CIS-FACTORIAL HepG2 Assay for human CMV (Internal Marker) (AID 2282928); conditions: HepG2 CMV promoter reporter, transcription factor profiling; actives raise or lower the signal;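 further: endpoint acts as a background internal control marker rather than a target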
In short: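 HepG2 cells transiently transfected with multiple cis-regulated reporter units; 24 h compound exposure. Reporter mRNA quantified by RT-PCR, 6-FAM primer-extension labeling, HpaI digestion and capillary electrophoresis; bidirectional fitting against DMSO baseline.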

[4] = ATG_DR4_LXR_CIS: Attagene CIS-FACTORIAL HepG2 Assay for human Liver X Receptor (LXR), DR4 submotif (AID 2282929); conditions: HepG2 Attagene DR4 cis-reporter, mRNA transcription; actives raise or lower the signal
In short: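 HepG2, transient MRTU transfection, cis-element (DR4) promoter; 24 h compound exposure; total RNA → oligo(dT) RT → PCR → 6-FAM primer extension → HpaI cut → CE. Gain/loss vs DMSO, bidirectional fit.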

[5] = target: Aryl hydrocarbon receptor (Homo sapiens) (UniProt P35869); assay: ATG_Ahr_CIS: Attagene CIS-FACTORIAL HepG2 Assay for human Aryl Hydrocarbon Receptor (Ahr) (AID 2282930); conditions: HepG2 AhR cis-factorial reporter transcription; actives raise or lower the signal
In short: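 HepG2 cells transiently transfected with cis-element-driven multiplexed reporter transcription units; endogenous transcription factor activity measured as reporter mRNA 24 h after dosing. RT-PCR, 6-FAM labelling, HpaI digestion, capillary electrophoresis; bidirectional fitting versus DMSO baseline.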

[6] = ATG_AP_1_CIS: Attagene CIS-FACTORIAL HepG2 Assay for human Activator Protein 1 (AP-1) (AID 2282931); conditions: HepG2 Attagene cis-factorial AP-1 reporter mRNA; actives raise or lower the signal
In short: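 Transient MRTU transfection of HepG2 → 24 h chemical treatment → RNA isolation, RT-PCR, 6-FAM labelling, HpaI digest → capillary electrophoresis. Fit: bidirectional, DMSO negative control.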

[7] = ATG_AP_2_CIS: Attagene CIS-FACTORIAL HepG2 Assay for human Activator Protein 2 (AP-2) (AID 2282932); conditions: HepG2 AP-2 cis-reporter, Attagene transcription factor profiling; actives raise or lower the signal
In short: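 HepG2 cells were transiently transfected with multiple cis-promoter reporter transcription units and dosed for 24 h. Reporter mRNA was measured by RT-PCR with capillary electrophoresis fluorescence; bidirectional fits relative to DMSO baseline.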

[8] = ATG_BRE_CIS: Attagene CIS-FACTORIAL HepG2 Assay for human Bone Morphogenetic Protein (BMP) Response Element (BRE) (AID 2282933); conditions: HepG2 BMP response element reporter, Attagene transcription factor profiling; actives raise or lower the signal
In short: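 Transient MRTU transfection of human HepG2 liver cells; 24 h compound treatment; total RNA isolated, reverse-transcribed, PCR-amplified, 6-FAM labelled, HpaI-cut, capillary electrophoresis. DMSO = negative control/baseline, bidirectional fit.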

[9] = target: Retinoic acid receptor alpha (Homo sapiens) (UniProt P10276); assay: ATG_DR5_RAR_CIS: Attagene CIS-FACTORIAL HepG2 Assay for human Retinoic Acid Receptor Alpha (RARE), DR5 submotif (AID 2282934); conditions: HepG2 Attagene cis-factorial RARE DR5 reporter, mRNA; actives raise or lower the signal;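 on AC50: reporter responds to endogenous RAR alpha beta and gamma in HepG2 not RARA alone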
In short: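 HepG2 cells transiently transfected with multiplexed reporter units under cis (DR5 RARE) promoters, so endogenous transcription factor activity is measured. After 24 h compound exposure, reporter mRNA is quantified by RT-PCR with fluorescent labelling and capillary electrophoresis; bidirectional fitting versus DMSO.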

[10] = target: Transcription factor E2F1 (Homo sapiens) (UniProt Q01094); assay: ATG_E2F_CIS: Attagene CIS-FACTORIAL HepG2 Assay for human E2F Transcription Factor 1 (AID 2282935); conditions: HepG2 Attagene cis-reporter, E2F reporter RNA transcripts; actives raise or lower the signal
In short: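 HepG2 cells transiently transfected with multiplexed cis-element reporter units, dosed for 24 h. Reporter mRNA measured by RT-PCR, 6-FAM primer-extension labeling, HpaI digestion and capillary electrophoresis; bidirectional fit versus DMSO baseline.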

[11] = ATG_E_Box_CIS: Attagene CIS-FACTORIAL HepG2 Assay for human Enhancer Box (E-box) (AID 2282936); conditions: HepG2 E-box cis-reporter transcription, actives raise or lower the signal
In short: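 HepG2 cells transiently transfected with multiplexed cis-element reporter units sensing endogenous transcription factor activity; 24 h compound exposure. Reporter mRNA measured by RT-PCR, 6-FAM primer extension, HpaI digestion and capillary electrophoresis; bidirectional fit versus DMSO.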

[12] = ATG_M_61_CIS: Attagene CIS-FACTORIAL HepG2 Assay for M61 Transcription Factor (Internal Marker) (AID 2282937); conditions: HepG2 Attagene CIS-FACTORIAL M61 internal marker reporter; actives raise or lower the signal
In short: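 Human liver HepG2, transient MRTU transfection (cis promoter elements), 24 h compound. Total RNA → oligo(dT) RT → PCR → FAM label → HpaI → CE. Internal background marker; bidirectional fitting, DMSO = baseline.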

[13] = ATG_EGR_CIS: Attagene CIS-FACTORIAL HepG2 Assay for human Early Growth Response 1 (EGR1) (AID 2282938); conditions: HepG2 Attagene CIS-FACTORIAL EGR reporter mRNA; actives raise or lower the signal
In short: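 Transient transfection of human HepG2 with multiple cis-regulated reporter units, chemical exposure 24 h, total RNA isolated. Reverse transcription, PCR, fluorescent labelling and capillary electrophoresis quantify reporter transcripts; activity fitted bidirectionally against DMSO.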

[14] = ATG_M_19_CIS: Attagene CIS-FACTORIAL HepG2 Assay for M19 Transcription Factor (Internal Marker) (AID 2282939); conditions: HepG2 Attagene CIS-FACTORIAL M19 internal marker reporter; actives raise or lower the signal
In short: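 Transfect HepG2 with MRTU reporter library → dose chemical, 24 h → isolate total RNA, reverse-transcribe with oligo(dT) → PCR, 6-FAM label, HpaI cut (2 h, 37 C) → capillary electrophoresis. Bidirectional fit vs DMSO.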

[15] = ATG_ERE_CIS: Attagene CIS-FACTORIAL HepG2 Assay for Estrogen Response Element (ERE) (AID 2282940); conditions: HepG2 ERE cis-reporter, Attagene RNA transcript; actives raise or lower the signal
In short: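 Transient MRTU transfection of human HepG2; cis-element promoters; 24 h dosing; total RNA → RT (oligo dT) → PCR → 6-FAM primer extension → HpaI digest → CE fluorescence. Bidirectional fit, DMSO baseline.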

[16] = ATG_Ets_CIS: Attagene CIS-FACTORIAL HepG2 Assay for human Erythroblast Transformation Specific (ETS) (AID 2282941); conditions: HepG2 ETS cis-reporter transcription, actives raise or lower the signal
In short: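 HepG2 cells transiently transfected with cis-promoter reporter transcription units were dosed for 24 h; reporter mRNA was measured by RT-PCR, 6-FAM primer extension, HpaI digestion and capillary electrophoresis, with bidirectional fitting against DMSO baseline.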

[17] = target: Hepatocyte nuclear factor 3-beta (Homo sapiens) (UniProt Q9Y261); assay: ATG_FoxA2_CIS: Attagene CIS-FACTORIAL HepG2 Assay for human Forkhead box A2 (FOXA2) (AID 2282942); conditions: HepG2 cis-reporter transcription factor activity, 24 h; actives raise or lower the signal
In short: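 Transient MRTU transfection of HepG2 liver cells; 24 h treatment; total RNA → oligo(dT) RT → PCR → FAM primer extension → HpaI cut → CE. Bidirectional fit vs DMSO.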

[18] = ATG_FoxO_CIS: Attagene CIS-FACTORIAL HepG2 Assay for human Forkhead box O (FoxO) (AID 2282943); conditions: HepG2 Attagene cis-reporter, FoxO element, mRNA; actives raise or lower the signal
In short: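 HepG2 cells transiently transfected with cis-promoter-driven multiple reporter transcription units; 24 h after chemical dosing, reporter mRNA quantified by RT-PCR, fluorescent primer extension, HpaI digestion and capillary electrophoresis. Bidirectional fitting versus DMSO baseline.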

[19] = ATG_GATA_CIS: Attagene CIS-FACTORIAL HepG2 Assay for human GATA Binding Protein (AID 2282944); conditions: HepG2 GATA cis-element reporter, Attagene multiplex mRNA; actives raise or lower the signal
In short: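 Transient MRTU transfection, HepG2, 24 h compound exposure. Total RNA → oligo(dT) RT → PCR → 6-FAM primer extension → HpaI cut → CE. Bidirectional fit vs DMSO.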

[20] = ATG_GLI_CIS: Attagene CIS-FACTORIAL HepG2 Assay for human Zinc Finger Protein GLI1 (AID 2282945); conditions: HepG2, Attagene cis-factorial reporter mRNA, GLI element; actives raise or lower the signal
In short: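 HepG2 cells transiently transfected with cis-promoter multiplexed reporter units report endogenous transcription factor activity. After 24 h chemical exposure, reporter mRNA was quantified by RT-PCR, 6-FAM labelling, HpaI digestion and capillary electrophoresis, with bidirectional fitting against DMSO.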

Measured: AC50

Chain of Aryl hydrocarbon receptor (Homo sapiens) (P35869 whole entry, looked up): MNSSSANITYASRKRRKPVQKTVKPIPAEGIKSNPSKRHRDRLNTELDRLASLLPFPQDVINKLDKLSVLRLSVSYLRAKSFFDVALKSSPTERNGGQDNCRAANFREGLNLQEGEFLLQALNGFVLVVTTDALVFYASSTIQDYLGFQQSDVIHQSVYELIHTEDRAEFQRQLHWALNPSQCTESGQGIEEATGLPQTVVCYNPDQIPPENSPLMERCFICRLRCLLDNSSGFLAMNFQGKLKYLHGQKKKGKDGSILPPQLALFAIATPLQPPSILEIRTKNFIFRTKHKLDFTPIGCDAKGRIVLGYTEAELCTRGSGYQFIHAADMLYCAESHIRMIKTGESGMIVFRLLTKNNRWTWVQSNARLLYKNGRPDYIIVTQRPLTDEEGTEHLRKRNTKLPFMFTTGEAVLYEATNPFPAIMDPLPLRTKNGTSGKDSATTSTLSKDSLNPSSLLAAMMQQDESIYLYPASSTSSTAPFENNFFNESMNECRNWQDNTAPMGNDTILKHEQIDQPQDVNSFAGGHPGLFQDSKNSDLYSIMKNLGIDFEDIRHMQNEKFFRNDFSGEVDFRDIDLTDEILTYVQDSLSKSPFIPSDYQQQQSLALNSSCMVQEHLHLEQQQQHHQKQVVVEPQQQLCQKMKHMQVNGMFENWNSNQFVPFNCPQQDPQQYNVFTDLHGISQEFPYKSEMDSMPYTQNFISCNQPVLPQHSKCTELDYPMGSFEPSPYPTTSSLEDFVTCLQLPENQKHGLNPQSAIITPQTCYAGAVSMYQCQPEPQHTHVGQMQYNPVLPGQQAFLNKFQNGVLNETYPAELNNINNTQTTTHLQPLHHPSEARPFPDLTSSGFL
Chain of Retinoic acid receptor alpha (Homo sapiens) (P10276 whole entry, looked up): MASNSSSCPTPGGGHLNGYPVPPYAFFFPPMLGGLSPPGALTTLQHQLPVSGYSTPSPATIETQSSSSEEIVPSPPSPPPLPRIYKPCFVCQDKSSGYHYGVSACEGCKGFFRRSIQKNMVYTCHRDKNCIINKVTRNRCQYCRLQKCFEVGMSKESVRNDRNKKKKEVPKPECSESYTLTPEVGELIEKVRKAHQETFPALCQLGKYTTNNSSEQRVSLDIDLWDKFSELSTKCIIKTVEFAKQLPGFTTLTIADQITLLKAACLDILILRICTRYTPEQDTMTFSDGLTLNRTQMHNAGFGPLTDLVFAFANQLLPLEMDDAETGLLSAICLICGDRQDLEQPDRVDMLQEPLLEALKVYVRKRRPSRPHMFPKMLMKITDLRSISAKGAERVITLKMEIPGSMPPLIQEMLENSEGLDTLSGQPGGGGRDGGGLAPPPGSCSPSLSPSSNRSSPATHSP
Chain of Transcription factor E2F1 (Homo sapiens) (Q01094 whole entry, looked up): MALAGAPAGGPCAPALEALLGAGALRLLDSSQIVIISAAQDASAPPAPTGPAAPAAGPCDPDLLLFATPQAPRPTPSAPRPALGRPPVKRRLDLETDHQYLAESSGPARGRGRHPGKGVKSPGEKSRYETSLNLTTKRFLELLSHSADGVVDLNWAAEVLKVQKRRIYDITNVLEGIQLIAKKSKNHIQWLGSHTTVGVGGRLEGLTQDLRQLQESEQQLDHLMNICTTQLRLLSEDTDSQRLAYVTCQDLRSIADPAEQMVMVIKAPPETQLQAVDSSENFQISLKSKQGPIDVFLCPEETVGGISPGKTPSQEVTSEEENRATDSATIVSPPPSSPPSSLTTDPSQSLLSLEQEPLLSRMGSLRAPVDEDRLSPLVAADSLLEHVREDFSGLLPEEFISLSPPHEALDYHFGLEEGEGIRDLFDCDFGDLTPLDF
Chain of Hepatocyte nuclear factor 3-beta (Homo sapiens) (Q9Y261 whole entry, looked up): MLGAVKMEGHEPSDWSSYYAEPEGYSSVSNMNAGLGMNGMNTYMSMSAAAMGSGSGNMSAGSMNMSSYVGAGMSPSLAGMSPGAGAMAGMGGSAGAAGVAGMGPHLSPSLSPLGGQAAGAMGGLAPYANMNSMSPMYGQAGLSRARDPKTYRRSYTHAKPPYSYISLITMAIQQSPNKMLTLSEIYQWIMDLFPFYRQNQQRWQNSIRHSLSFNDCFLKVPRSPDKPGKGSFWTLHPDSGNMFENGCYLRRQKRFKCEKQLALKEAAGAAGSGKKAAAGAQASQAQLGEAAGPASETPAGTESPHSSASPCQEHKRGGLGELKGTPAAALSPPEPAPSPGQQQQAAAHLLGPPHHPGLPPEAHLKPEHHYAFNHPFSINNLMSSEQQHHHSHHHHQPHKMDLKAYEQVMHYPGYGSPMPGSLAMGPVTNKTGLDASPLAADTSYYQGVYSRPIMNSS
Chain of CCAAT/enhancer-binding protein beta (Homo sapiens) (P17676 whole entry, looked up): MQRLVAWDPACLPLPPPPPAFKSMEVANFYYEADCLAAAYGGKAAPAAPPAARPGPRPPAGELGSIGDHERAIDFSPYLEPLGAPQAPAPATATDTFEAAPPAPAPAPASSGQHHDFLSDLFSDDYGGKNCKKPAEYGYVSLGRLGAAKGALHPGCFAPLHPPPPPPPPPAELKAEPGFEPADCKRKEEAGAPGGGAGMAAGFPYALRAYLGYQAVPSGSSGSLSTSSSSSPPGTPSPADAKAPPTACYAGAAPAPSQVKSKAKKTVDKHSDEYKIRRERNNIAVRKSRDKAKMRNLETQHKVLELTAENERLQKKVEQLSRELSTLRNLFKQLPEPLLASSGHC

CC(=O)OC1C2(C)CCC(C2)C1(C)C (configuration not stated)
inactive: all assays above

CC(CC=O)CCCC(C)(C)O (configuration not stated)
not listed: [17] | [19]
inactive: all other assays above

O=C(O)CCCC[C@@H]1SC[C@@H]2NC(=O)N[C@@H]21
not listed: [17]
inactive: all other assays above

CC1OC1C1CCC2(C)OC2C1 (configuration not stated)
not listed: [17]
inactive: all other assays above

CC=CCO
not listed: [19]
inactive: all other assays above

CO[Si](CCC1CCC2OC2C1)(OC)OC (configuration not stated)
inactive: all assays above

Nc1ccc(-c2ccc(F)cc2)cc1
active: [15] 18.2 µM
inactive: all other assays above

Cc1cccc(N)n1
not listed: [17]
inactive: all other assays above

CCCCCCCCc1ccc(Nc2ccc(CCCCCCCC)cc2)cc1
not listed: [19]
inactive: all other assays above

CC(C)(C)C(=O)C=Cc1ccc(Cl)cc1
inactive: [1] | [3] | [5] | [9] | [10] | [14] | [16] | [18] | [19]
active: [2] 26.5 µM | [4] 17.2 µM | [6] 26 µM | [7] 169 µM | [8] 12.3 µM | [11] 165 µM | [12] 148 µM | [13] 30.2 µM | [15] 155 µM | [17] 178 µM | [20] 59.1 µM

C#CC1(O)CC[C@H]2[C@@H]3CCC4=CCCC[C@@H]4[C@H]3CC[C@@]21C (some centres not stated)
active: [4] 1.24 µM | [8] 34 µM | [9] 49 µM | [14] 55.9 µM | [15] 0.0188 µM | [16] 62.5 µM
not listed: [19]
inactive: all other assays above
